Measurements taken from PubChem BioAssay (EPA / NIEHS).
Records with an inconclusive call do not appear. Activity calls are given as the source filed them. The calls were made as follows: active = hit-call score of the fitted dose curve at least 0.9, where 1 is the maximum; inconclusive = response in the unintended direction; inactive = score below 0.9.

Read-out: organic anion transporter (SLCO1B1), SLCO1B1 (gene 10599)
Assay: CLD_SLCO1B1_48hr: CellzDirect (CLD) Gene Expression Assay for organic anion transporter (SLCO1B1) at 48 hours (AID 2283707)
Procedure: CLD_48hr is a cell-based, multiplexed-readout assay that uses hepatocyte, a human liver primary cell, with measurements taken at 48 hours after chemical dosing in a 96-well plate.CLD_SLCO1B1_48hr is one of 16 assay component(s) measured or calculated from the CLD_48hr assay. It is designed to make measurements of mRNA induction, a form of inducible reporter, as detected with chemiluminescence signals by Quantitative Nuclease Protection Assay (qNPA) technology.Data from the assay component CLD_SLCO1B1_48hr was analyzed at the endpoint, CLD_SLCO1B1_48hr, in the positive analysis fitting direction relative to DMSO as the negative control and baseline of activity. Using a type of inducible reporter, gain-of-signal activity can be used to understand changes in the reporter gene as they relate to the gene SLCO1B1. Furthermore, this assay endpoint can be referred to as a primary readout. To generalize the intended target to other relatable targets, this assay endpoint is annotated to the transporter intended target family, where subfamily is organic anion transporter.
Human hepatocyte cultures were treated daily for two consecutive days with fresh dosing solutions containing appropriate concentrations of the 320 ToxCast chemicals (chemical identities were blinded to CellzDirect and other ToxCast collaborators), vehicle control (0.2% DMSO), and positive control inducers as summarized in Table 1. Due to the large number of treatment groups and chemicals examined, the ToxCast chemicals were divided into two groups (spanning two independent cultures of hepatocytes from separate donor preparations (Hu778: ToxCast plates 1 and 2; Hu776: ToxCast plates 3 and 4). Each preparation of human hepatocyte cultures was treated with respective vehicle control, medium only control, set of six positive controls/reference chemicals for the five hepatic receptor pathways, and a subset of eight of the ToxCast chemicals (indoxacarb, pyrithiobac-sodium, norflurazon, cyhalofop-butyl, methomyl, thiram, acetochlor, and propiconazole). These replicate data, coupled with internal replicates designed within the blinded ToxCast chemical library, provided additional data to evaluate interindividual differences between hepatocyte preparations and their potential impact on chemical profiles.Cell morphology and integrity were evaluated using phase-contrast microscopy as an indicator of hepatocyte cell health (Tyson & Green, 1987). Cultures for each treatment group (i.e., media, vehicle [0.2% DMSO], positive control inducers [multiple concentrations], and the ToxCast chemicals [multiple concentrations]) were observed and cell morphology was assessed relative to vehicle control cultures at each harvest time point (0, 6, 24, or 48 h). […] Images were evaluated at the conclusion of the study to assess changes in cell integrity and account for the effects of chemical exposure on uncharacteristic changes in concentration-dependent gene expression profiles. The results from these determinations of apparent cytotoxicity were annotated (yes/no) alongside the corresponding qNPA data for reference.At the conclusion of each treatment period, hepatocyte cultures (96-well) were washed with 1 volume of HBSS, lysed by addition of 25 ul ArrayPlate lysis buffer (HTG, Tucson, AZ), and 70 ul/well of Denaturation Oil, denatured by incubation at 95C for 10 min, and frozen at approximately -70C until analysis by nuclease protection assay (qNPA) (Roberts et al., 2007). For qNPA analysis, cell lysates were thawed at 50C for approximately 30 min, qNPA probes were added, and samples were incubated at 95C for 10 min to begin the detection process by denaturing the target RNA, dissociating the duplexes and secondary structure hybridization. At the conclusion of the hybridization period, S1 nuclease reagent was added to each sample to digest all nonprotected nucleotides at 50C for 60-90 min. […]

Compound | outcome
CCCCC(CC)COC(=O)c1ccccc1C(=O)O (stereo not drawn) | inactive
COc1c(Cl)ccc(Cl)c1C(=O)O | inactive
CCCN(CCC)C(=O)SCC | inactive
CCC(O)=C1C(=O)CC(C(=O)O)CC1=O (stereo not drawn) | inactive
CCOC(=O)[C@H](C)Oc1ccc(Oc2nc3ccc(Cl)cc3o2)cc1 | inactive
C#CCOC(=O)[C@@H](C)Oc1ccc(Oc2ncc(Cl)cc2F)cc1 | inactive
COC(=O)CSc1cc(N=c2sc(=O)n3n2CCCC3)c(F)cc1Cl | inactive
CC(C)(c1ccc(O)cc1)c1ccc(O)cc1 | inactive
CCCOC(=O)c1ccc(C(=O)OCCC)nc1 | inactive
COC(=O)c1ccccc1S(=O)(=O)NC(=O)Nc1nc(OC(F)F)cc(OC(F)F)n1 | inactive
CCCOC(=O)NCCCN(C)C | inactive
CCOC(=O)NCCOc1ccc(Oc2ccccc2)cc1 | inactive
COC(=O)c1cccc(C)c1S(=O)(=O)NC(=O)Nc1nc(OCC(F)(F)F)nc(N(C)C)n1 | inactive
CCNc1nc(N)nc(Cl)n1 | inactive
CCCCOC(=O)C(C)Oc1ccc(Oc2ccc(C(F)(F)F)cn2)cc1 (stereo not drawn) | inactive
CCSC(=O)N(CC(C)C)CC(C)C | inactive
CCCCOC(=O)[C@@H](C)Oc1ccc(Oc2ccc(C(F)(F)F)cn2)cc1 | inactive
CCOC(=O)C(C)Oc1ccc(Oc2cnc3cc(Cl)ccc3n2)cc1 (stereo not drawn) | inactive
OB(O)O | inactive
COCCO | inactive
CSC(=O)c1cccc2nnsc12 | inactive
c1ccc(Nc2ccccc2)cc1 | inactive
CCC(C)OC(=O)N1CCCCC1CCO (stereo not drawn) | inactive
